The values below come from PubChem BioAssay (NCI).

Compounds without any hit were thinned out: in the full panel of roughly 83,000, 20% have a hit.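 How to read the values: 0–100, growth inhibition (40 = 60% inhibited); 0, no net growth; -100 to 0, cell death (-40 = 40% of starting cells died; -100 = all dead).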 A number with no mark means an inactive call. Active and inactive are the calls of the source. Rule for the calls: active = growth percent below 10; inactive = the rest.

The test system of the assay is NCI-H460 lung. The experiment in a line: NCI-60 one-dose screen, 48 h (100 = growth as untreated, 0 = no growth, -100 = all killed). To be noted: 10 µM unless noted.
Consider `O=C(/C=C/c1ccc(Cl)cc1)c1ccc(NC(=O)N2CCN(c3cc4c(cc3F)c(=O)c(C(=O)O)cn4C3CC3)CC2)cc1`, for which the growth is 87.8%.

With `O=C(/C=C(/C=C/c1csc2ccccc12)OB(F)F)/C=C/c1csc2ccccc12`, the growth was 66.7%.

`CN1CCN(C(=O)[C@]23CCC(C)(C)C[C@H]2C2=CC[C@@H]4[C@@]5(C)C/C(=C/c6cccnc6)C(=O)C(C)(C)[C@@H]5CC[C@@]4(C)[C@]2(C)CC3)CC1`: the growth is 31.9%.

Regarding `CC1=CCC(OC(=O)C(C)(O)CCC(O)(C(=O)OC2(C)C=CC(O)(C(C)C)CC2)C(C)C)(C(C)C)CC1` (stereo not drawn), the growth was 111%.

With `NC1=NN=C(N)C1=Cc1cc2ccccc2n2nnnc12`, the growth is 105%.

Turning to `COc1ccc(NC(N)=NCCCOc2ccc(F)cc2)cc1`, the growth is 101%.

Regarding `O=C1c2ccc3c4c(ccc(c24)C(=O)N1CCCNCc1ccccc1)C(=O)N(CCCNCc1ccccc1)C3=O`, the growth was -73.1% (active).

Take `O=C(NCCNc1nccc(-c2c(-c3cccc(F)c3)nc3sccn23)n1)c1ccc(Cl)cc1`: the growth is 35.8%.

On to `C=C1C(=O)O[C@H]2[C@H]1CC/C(COC(=O)NCCc1c[nH]c3ccc(OC)cc13)=C\CC[C@@]1(C)O[C@@H]21`, for which the growth was 69.4%.

Regarding `COc1cc(CC(=O)c2ccc(O)c(OC)c2)ccc1O`, the growth was 100%.

In the case of `CCN(CC)c1ccc(/C=N/NC(=O)CSc2nc3ccccc3c(=O)n2CCc2ccc(S(N)(=O)=O)cc2)c(O)c1`, the growth is 12.8%.

`Cc1ccc(-n2c3c(c(-c4ccccc4)c2-c2ccccc2)C2=NCCN2C=N3)cc1`: the growth is 90.9%.

For the compound `CN1CCN(C(=O)[C@]23CCC(C)(C)C[C@H]2C2=CC[C@@H]4[C@@]5(C)C/C(=C/c6ccncc6)C(=O)C(C)(C)[C@@H]5CC[C@@]4(C)[C@]2(C)CC3)CC1`, the growth was 33.1%.

Turning to `C=C(C)[C@@H]1CC[C@]2(C(=O)N3CCN(C)CC3)CC[C@]3(C)[C@H](CC[C@@H]4[C@@]5(C)C/C(=C/c6cccnc6)C(=O)C(C)(C)[C@@H]5CC[C@]43C)[C@@H]12`, the growth was 44.3%.

For `N/C(=N\C(N)=N\c1nc2ccccc2s1)c1cccc(Cl)c1`, the growth was 51.7%.

Regarding `CCOC(=O)Nc1ccc(-c2ccc3c(c2)NC(=O)/C3=C\c2ccc[nH]2)cc1`, the growth is 37.1%.

Turning to `CCNC(=O)Oc1ccc(/C(=C(\C)c2ccccc2)c2ccc(OCCN(CC)CC)cc2)cc1`, the growth is 86.6%.

With `CCOC(=O)/C(C#N)=C1/NNC(=Nc2cccnc2)S1`, the growth was 99.3%.

On to `COc1cccc(-c2nc3occn3c2-c2ccnc(NCCCNS(=O)(=O)c3ccc(C(F)(F)F)cc3)n2)c1`, for which the growth was 89.8%.

As to `CC(=O)Nc1ccc(-n2cnc3cc(-c4ccc(OCCN5CCCCC5)cc4)ccc32)cc1`, the growth is 4.54% (active).

`Cn1ccnc1C(=O)/C=C/c1ccc(CC(=O)Nc2ccc(Cl)cc2)cc1`: the growth was -27.6% (active).

On to `C=CCN1C(=O)/C(=C/C(=O)OC)S/C1=N\NC(=O)c1cc2ccc1/C=C\c1ccc(cc1)/C=C\2`, for which the growth is 102%.

With `COc1ccc(/C=C(\C#N)n2nc3cccc(F)c3n2)cc1`, the growth is 106%.

Regarding `N/C(=N\C(N)=N\c1nc2ccccc2s1)c1cnccn1`, the growth was 11.8%.

With `Cc1c(C(=O)NCCC(=O)NO)sc2ncnc(Nc3ccc(NC(=O)Nc4cccc(C(F)(F)F)c4)cc3)c12`, the growth is 99.4%.

Regarding `O=C(Nc1ccc(-c2ccc3c(c2)NC(=O)/C3=C\c2ccc[nH]2)cc1)NC1CC1`, the growth is 59.8%.

For the compound `S=c1cc(S)c2cc(Br)ccc2[nH]1`, the growth is 99.4%.

With `CCCCOc1ccc(/C=N/Nc2cc(C)nc3ccc(Br)cc23)cc1`, the growth is -34.6% (active).

`N/C(=N\C(N)=N\c1nc2ccccc2s1)c1ccnc(Br)c1`: the growth is 16.4%.

For the compound `COc1cc(NC(C)CCCNC(=O)CCC(=O)NCCCNCCCCCCCCNCCCNC(=O)CCC(=O)NCCCC(C)Nc2cc(OC)cc3cccnc23)c2ncccc2c1` (stereo not drawn), the growth was 87.4%.

In the case of `COc1cc2nc(-c3ccc(C(F)(F)F)cc3)cc(OCCCN3CCOCC3)c2cc1OC`, the growth was 18.5%.

Turning to `O=C(Cn1c[n+](CC(=O)c2ccc(-c3ccccc3)cc2)c2ccccc21)Nc1cccc2cccnc12`, the growth is 28.7%.

With `CC(Oc1ccc(C(=O)O)cc1C(F)(F)F)c1ccc(Oc2ccccc2)cn1` (stereo not drawn), the growth was 104%.

As for `O=C(Nc1ccc(F)cc1)Nc1ccc(NC(=O)c2cc(Cl)nc3ccccc23)cc1`, the growth was 18.5%.

Take `O=C(CCN1CCCC1)Nc1ccc2c(Nc3ccc(F)cc3)c3ccccc3nc2c1`: the growth is -66.4% (active).

As to `CC(Sc1nc2ccccc2c(=O)n1CCc1ccc(S(N)(=O)=O)cc1)C(=O)Nc1ccc(Cl)cc1` (stereo not drawn), the growth is 94.7%.

For the compound `O=C(N/N=C/c1cc2ccccc2n2nnnc12)Nc1ccccc1`, the growth is 105%.

`CC1(C)CC(=O)C2=C(C1)N(c1ccc(F)cc1F)C(N)=C(C#N)C2c1cc(Br)ccc1F` (stereo not drawn): the growth is 95%.
